Source: PubChem
Nrf2 ARE act: Nrf2 pathway activation; Potency, µM (top dose mostly 46.1 µM), for inactives: top-dose activation, most hits filed as activators; AREc32 ARE-luciferase reporter (MCF7-derived line), luminescence, 24 h; hit rate 0.31% among 410,000; also: % of control where 0% means no effect; nearly all actives have a fitted effect of over 65% in size
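Luciferase luminescence (Steady-Glo, 30 min at room temperature) served as the read-out of ARE activation in AREc32 cells treated with compounds for 24 hr at 37 deg C.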
ELG1 DNA repair: ELG1-dependent DNA repair inhibition | Potency, µM (titrated, usually from 46.1 µM), for inactives: top-dose activity change, negative = inhibition, hits mostly inhibitors | HEK293T ELG1-luciferase reporter, luminescence, 16 h; DNA damage induced by 5-fluorouridine | hit rate 2.3% among 330,000; also: % is scaled to controls: 0 for no effect and ±100 for the full control effect; nearly all actives have a fitted effect of over 55% in size
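DMSO vehicle served as the neutral condition. Each well held 2,000 cells given 5-fluorouridine plus compound; after 16 hr at 37 °C/5% CO2, ONE-Glo was added and luciferase measured 30 min later.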
A549 tox-1: A549 cytotoxicity, counter-screen for Nrf2 inhibitors; AID 504648; hit rate 0.16% among 390,000; Potency, µM (series often up to 46 µM), inactives show at the highest dose activity change, negative = cytotoxicity, hits mostly inhibitors; A549 ARE-Fluc cells, CellTiter-Fluor viability, 18-24 h; also: % is scaled to controls: 0 for no effect and ±100 for the full control effect
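A549 ARE-Fluc cells in 5% FBS OPTI-MEM, 5000 cells/well, rested 2 h then exposed to compounds in concentration-response for 18-24 h at 37 °C. Viability by CellTiter-Fluor fluorescence (Ex 405/Em 525) after 30 min; luciferase luminescence (BugLite, 15 min, RT) read afterwards.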
Nrf2 inh: Nrf2 pathway inhibition. A549 ARE-Fluc reporter, luciferase luminescence, 18-24 h. Potency, µM (top dose mostly 46 µM), for inactives: at the highest dose activity change, negative = inhibition, usual class: inhibitors. hit rate 2.1% among 360,000. AID 504444; also: % is scaled to controls: 0 for no effect and ±100 for the full control effect; nearly all actives have a fitted effect of over 60% in size
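A549 ARE_Fluc cells (5000/well, 5% FBS OPTI-MEM) pre-incubated 2 h, then treated with compounds 18-24 h at 37C/5% CO2 in concentration-response. CellTiter-Fluor viability read first; BugLite luciferase luminescence after 15 min at room temperature gives Nrf2 activity.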
IDH1 R132H inh: human IDH1 R132H inhibition; O75874; IDH1-R132H enzyme, NADPH consumption, diaphorase/resazurin fluorescence; Potency, µM (doses to about 76.6 µM), without a hit: at the highest dose activity change, negative = inhibition, actives largely listed as inhibitors; hit rate 0.093% among 390,000; also: % is scaled to controls: 0 for no effect and ±100 for the full control effect; nearly all actives have a fitted effect of over 65% in size
Target sequence (O75874 whole entry R132H, stated change not applied): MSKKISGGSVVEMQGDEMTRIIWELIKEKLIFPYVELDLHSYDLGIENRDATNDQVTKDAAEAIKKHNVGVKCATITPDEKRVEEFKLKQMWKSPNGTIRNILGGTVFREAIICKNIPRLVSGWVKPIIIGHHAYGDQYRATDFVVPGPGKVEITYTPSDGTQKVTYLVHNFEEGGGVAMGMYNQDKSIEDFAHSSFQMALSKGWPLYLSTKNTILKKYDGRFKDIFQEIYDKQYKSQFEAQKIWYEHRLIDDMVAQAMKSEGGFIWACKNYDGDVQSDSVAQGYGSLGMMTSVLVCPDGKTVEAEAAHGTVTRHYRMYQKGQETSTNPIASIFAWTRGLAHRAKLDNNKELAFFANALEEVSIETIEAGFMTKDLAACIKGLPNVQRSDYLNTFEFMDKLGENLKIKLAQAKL
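IDH1-R132H (0.5 ug/mL) preincubated 30 min with compound, then NADPH (0.016 mM) and alpha-KG (2 mM) added; 80 min at RT, pH 7.5. Remaining NADPH coupled via diaphorase/resazurin to fluorescence (540/590 nm); concentration-response curves normalized to no-enzyme control.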
FLuc counter 3: blocks purified firefly luciferase in Nrf2 counterscreen | AID 720522 | shares compounds with Nrf2 inh | hit rate 4% among 1,400 | Potency, µM (top dose mostly 57.5 µM), for the others: at the top dose activity change, negative = inhibition, most hits filed as inhibitors | purified firefly luciferase, luminescence inhibition; also: % is scaled to controls: 0 for no effect and ±100 for the full control effect; nearly all actives have a fitted effect of over 65% in size
A549 tox-2: A549 cytotoxicity, Nrf2 inhibitor counterscreen; shares compounds with Nrf2 inh; A549 ARE-Fluc cells, cytotoxicity counterscreen; Potency, µM (titrated, usually from 46.1 µM), without a hit: at the highest dose activity change, negative = cytotoxicity, actives largely listed as inhibitors; hit rate 2% among 1,400; AID 720523;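 also: cells exposed to compounds for 18 to 24 hours; % is scaled to controls: 0 for no effect and ±100 for the full control effect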
ARE-Fluc inh: reduces Nrf2 ARE reporter signal in A549 cells | shares compounds with Nrf2 inh | A549 ARE-firefly luciferase reporter, luminescence | Potency, µM (highest dose often 46.1 µM), for the others: at the top dose activity change, negative = inhibition, most hits filed as inhibitors | hit rate 74% among 1,400; also: % is scaled to controls: 0 for no effect and ±100 for the full control effect; nearly all actives have a fitted effect of over 65% in size
Starred values were filed as active, the others as inactive; ? = inconclusive; . = not tested or not shown; [ ] = another dose, or the depositor's remark. Most compounds without a hit are left out; they make up all but 3.8% or so of the library. Calls follow the shape of the dose curve; as a rule, active = well fitted curve in the direction sought with a large enough effect; inconclusive = small, poorly fitted or top-dose-only effect, or another doubt; inactive = no such curve, though single readings can be large; an effect the other way counts as inactive or inconclusive. Potency is read from the fitted curve at half-maximal effect.

SMILES | Nrf2 ARE act | ELG1 DNA repair | A549 tox-1 | Nrf2 inh | IDH1 R132H inh | FLuc counter 3 | A549 tox-2 | ARE-Fluc inh
Nc1ncnc2c(C3OC(CO)C(O)C3O)c[nH]c12 (stereo not drawn) | 0% | . | ? | 0.23µM* | 2% | 2% | ? | 0.1µM*
CN(c1ncnc(N)c1[N+](=O)[O-])C1CCS(=O)(=O)C1 (stereo not drawn) | 0% | ? | 3% | -28% | -8% | . | . | .
CC(=O)c1cccc(NC(=O)C(C)OC(=O)CCc2nc3ccccc3c(=O)[nH]2)c1 (stereo not drawn) | 0% | ? | 1% | -8% | 12% | . | . | .
CCOC(=O)/C=C/c1cc(F)c(S(=O)(=O)N2CCN(S(=O)(=O)c3ccc4c(c3)OCCO4)CC2)cc1F | . | . | 1% | 7% | . | . | . | .
Cc1ccnc(NC(=O)CCc2c[nH]c3ccccc23)c1 | 2% | ? | 9% | 17% | -11% | . | . | .
CC(=O)Nc1sc2c(c1-c1nc3ccccc3s1)CCN(C(C)C)C2 | -5% | ? | -11% | 6.5µM* | 20% | 0% | -27% | 6.5µM*
CCOc1ccc(S(=O)(=O)N(C)c2ccc(OCC(=O)Nc3nc4ccccc4s3)cc2)cc1 | 3% | ? | -12% | 2.3µM* | 4% | 2% | -2% | 9.2µM*
Cc1nn(-c2ccccc2)c(Cl)c1C(=O)NC1CCCCC1 | 2% | -6% | 29% | -23% | 6% | . | . | .
COCCn1c(SCC(=O)N2CC(=O)Nc3ccccc32)nc2ccccc2c1=O | 4% | ? | 0% | -27% | 5% | . | . | .
Cc1nn(CC(=O)Nc2ccc3c(c2)OCO3)c(C)c1Cl | 5% | 25% | -6% | 3% | 5% | . | . | .
CN(C)CCNC(=O)c1cc2c(s1)-c1ccc(Cl)cc1SC2 | -3% | ? | 4% | 5.8µM* | 8% | -1% | ? | 0.013µM*
CC1=C(C(=O)Nc2ccccc2)C(c2ccccn2)n2nc(SCc3ccccc3Cl)nc2N1 (stereo not drawn) | -1% | . | -14% | 5%[9.27 µM] | 13% | . | . | .
COc1cc(NC(=O)c2cccc(COCC(F)(F)C(F)F)c2)cc(OC)c1OC | 0%[9.22 µM] | ? | 2% | 9.2µM* | 5% | -7% | 0% | -11%
COc1cc2sc3ccc(C#Cc4ccc(N)cc4)cc3c(=O)c2cc1OC | 5% | . | -21% | 4.6µM* | 1%[38.3 µM] | -22% | ? | 2.3µM*
Cc1cc(N(C)C)cc(C)c1/C=C/c1ccnc2ccccc12 | . | . | . | . | . | ? | ? | 9.2µM*
C=CC[n+]1ccc(/C=C2\C=Cc3cc(C)ccc3N2CC)c2ccccc21 | -4% | 1.3µM* | ? | 7.3µM* | 10% | ? | ? | .
C[C@]12C=CC(=O)C=C1CC[C@H]1[C@@H]3C[C@@H](O)[C@](O)(C(=O)CO)[C@@]3(C)C[C@H](O)[C@@]12F | -1% | ? | -15% | 0.41µM* | -5% | -1% | -5% | 0.092µM*
CCC(NC(=O)c1cc(COc2ccc(C)nc2)on1)c1ccc(C)cc1 (stereo not drawn) | 0% | -30% | -22% | 8.2µM* | 2% | 0% | 5% | ?
CCN(CC)CCCNC(=O)c1ccc2c(c1)sc1nc(-c3ccc(C)cc3)cn12 | 8% | . | 0% | 17% | 17% | . | . | .
CC12CCC(=O)C=C1CCC1C2C(O)CC2(C)C1CCC2(O)C(=O)COC(=O)COCC(=O)O (stereo not drawn) | 2% | . | -6% | 0.29µM* | -3% | 2% | -12% | 0.073µM*
CC(C)CCNC(=O)C(c1ccncc1)N(Cc1cccs1)C(=O)Cn1nnc(-c2ccc(F)cc2)n1 (stereo not drawn) | 9% | ? | ? | 2.6µM* | -4% | -3% | ? | 1.5µM*
Cc1ccn2c(NC(=O)c3cccc(Cl)c3)c(-c3ccccc3)nc2c1 | 5% | . | -12% | 5%[9.27 µM] | 6% | . | . | .
COc1ccccc1-c1c(C)nn2c(-c3ccccc3)cc(-c3ccccc3)nc12 | 0% | . | -9% | 7% | 1% | . | . | .
CCC1(c2ccc(Cl)cc2)NC(=O)N(CC(=O)NCc2ccc(F)cc2)C1=O (stereo not drawn) | 2% | -10% | 0% | -15% | 6% | . | . | .
COc1ccc(NC(=O)N(C)C[C@H]2Oc3c(NC(=O)Nc4ccc(C(F)(F)F)cc4)cccc3C(=O)N([C@H](C)CO)C[C@@H]2C)cc1 | -4% | ? | -16% | ? | 17% | . | . | .
COc1ccccc1NC(=S)NN=C(C)c1ccccn1 | 0% | . | -18% | 1.2µM* | 7% | -28% | -22% | 2.6µM*
CCCN1CNc2c(c(=O)[nH]c(=S)n2CCc2cccc(Cl)c2)C1 | . | . | 14% | 5% | . | . | . | .
CC1Cc2cc(S(=O)(=O)N3CCN(c4ccc(Cl)cc4)CC3)ccc2N1C(=O)C1CC1 (stereo not drawn) | -1% | ? | -15% | 7.3µM* | 3% | 2% | -12% | 8.2µM*
